Test results reported in ChEMBL document CHEMBL3988442, “University of Dundee, Small-Polar-MMV Screening Library” (2021).
For some assays here: Potency and affinity values are given separately.

What was measured:
Parameters in all cases: scale not given: direction of the effect not stated beside the values
[1] = molecular target: Protein translocase subunit SecA (Escherichia coli (strain K12)) (UniProt P10408); assay: Assay to Identify E. coli SecA ATPase Inhibitors; assay type: functional; details: 30 µM
[2] = molecular target: T1, Ubiquitin-activating enzyme e1, putative (Leishmania donovani (strain BPK282A1)) (UniProt E9BSI1); assay: Leishmania donovani Ubiquitin Activating Enzyme (LdE1); assay type: functional; details: 30 µM
T1 sequence (whole entry): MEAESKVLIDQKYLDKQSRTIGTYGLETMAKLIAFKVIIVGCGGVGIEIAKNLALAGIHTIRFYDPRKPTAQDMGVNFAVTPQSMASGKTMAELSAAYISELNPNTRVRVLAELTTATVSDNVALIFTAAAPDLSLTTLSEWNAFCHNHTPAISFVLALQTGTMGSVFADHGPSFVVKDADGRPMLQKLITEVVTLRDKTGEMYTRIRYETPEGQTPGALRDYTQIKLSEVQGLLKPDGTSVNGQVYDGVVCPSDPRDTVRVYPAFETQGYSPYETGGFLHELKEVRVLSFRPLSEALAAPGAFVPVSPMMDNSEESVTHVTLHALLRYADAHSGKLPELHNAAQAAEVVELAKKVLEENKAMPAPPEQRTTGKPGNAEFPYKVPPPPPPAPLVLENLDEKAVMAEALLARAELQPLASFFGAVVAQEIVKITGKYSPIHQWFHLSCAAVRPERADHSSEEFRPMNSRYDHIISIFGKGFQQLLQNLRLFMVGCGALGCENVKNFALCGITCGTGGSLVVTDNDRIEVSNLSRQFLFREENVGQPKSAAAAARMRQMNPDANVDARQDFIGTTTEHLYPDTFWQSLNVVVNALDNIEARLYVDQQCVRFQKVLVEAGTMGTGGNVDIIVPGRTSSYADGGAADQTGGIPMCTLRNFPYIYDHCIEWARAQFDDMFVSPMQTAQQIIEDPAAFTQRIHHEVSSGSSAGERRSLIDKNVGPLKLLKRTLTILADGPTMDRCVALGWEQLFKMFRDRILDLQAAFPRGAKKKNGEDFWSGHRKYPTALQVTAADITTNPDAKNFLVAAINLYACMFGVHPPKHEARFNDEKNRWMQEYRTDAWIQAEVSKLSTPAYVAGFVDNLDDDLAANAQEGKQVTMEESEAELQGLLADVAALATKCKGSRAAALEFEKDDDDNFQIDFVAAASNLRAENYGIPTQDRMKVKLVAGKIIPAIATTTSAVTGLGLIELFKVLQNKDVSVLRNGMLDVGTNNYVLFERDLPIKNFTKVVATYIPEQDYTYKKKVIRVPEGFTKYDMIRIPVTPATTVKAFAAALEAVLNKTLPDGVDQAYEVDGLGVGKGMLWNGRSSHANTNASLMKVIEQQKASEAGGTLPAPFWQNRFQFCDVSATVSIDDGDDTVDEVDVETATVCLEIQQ

[3] = molecular target: AMP-activated protein kinase, AMPK (Homo sapiens) (UniProt P54646+O43741+P54619+Q9UGJ0+Q9Y478+Q13131+Q9UGI9); assay: AMP-dependent Kinase enzyme assay. An in vitro enzyme assay that detects ADP turnover that is directly proportional to AMPK activity. This uses naive AMPK that is activated during the assay with MK-8722; assay type: functional; details: 30 µM
[4] = molecular target: Sialic acid-binding Ig-like lectin 9 (Homo sapiens) (UniProt Q9Y336); assay: Hs-Siglec9 ALPHAscreen SOP 20170721; details: 10 µM
Trypanosoma cruzi = assay: Trypanosoma cruzi phosphomannomutase and mannose-1-phosphate guanylyltransferase assay; assay type: functional; details: 10 µM
[5] = molecular target: T2, Arginase-2, mitochondrial (Homo sapiens) (UniProt P78540); assay: in vitro enzyme assay to detect the production of urea directly proportional to the activity of Arginase II; assay type: functional; details: 33.3 µM; further: in the data most compounds retested in dose-response had high values
T2 sequence (whole entry): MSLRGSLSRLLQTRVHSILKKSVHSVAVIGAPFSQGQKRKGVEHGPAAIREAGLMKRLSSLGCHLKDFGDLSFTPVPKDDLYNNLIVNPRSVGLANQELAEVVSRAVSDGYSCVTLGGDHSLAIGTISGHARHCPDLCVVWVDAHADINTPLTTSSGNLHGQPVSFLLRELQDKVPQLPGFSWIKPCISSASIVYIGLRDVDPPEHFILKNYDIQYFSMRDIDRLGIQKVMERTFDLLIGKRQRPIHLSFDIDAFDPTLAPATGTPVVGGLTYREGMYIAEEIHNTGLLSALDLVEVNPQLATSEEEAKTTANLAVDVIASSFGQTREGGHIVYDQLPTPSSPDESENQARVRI

[6] = molecular target: T3, Proteasome subunit beta (Trypanosoma cruzi) (UniProt O96673); assay: Trypanosoma cruzi proteasome chymotrypsin-like activity (TcProtChymo) assay.; further: in the data most compounds retested in dose-response had high values; assay type: functional; details: 9.37 µM
T3 sequence (whole entry): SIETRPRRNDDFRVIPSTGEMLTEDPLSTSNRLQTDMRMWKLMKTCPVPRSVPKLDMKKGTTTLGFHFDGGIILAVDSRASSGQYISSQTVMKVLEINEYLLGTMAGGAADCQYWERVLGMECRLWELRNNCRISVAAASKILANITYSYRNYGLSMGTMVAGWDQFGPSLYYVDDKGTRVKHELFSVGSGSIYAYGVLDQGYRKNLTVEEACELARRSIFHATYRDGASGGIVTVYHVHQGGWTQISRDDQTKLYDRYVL

Homo sapiens = species on record: Homo sapiens; assay: To identify inhibition of the IFN signalling (Jak-Stat) pathway via expression of an eGFP reporter gene under the control of an IFN-stimulated response element (ISRE) containing MxA promoter.; assay type: functional; details: 30 µM
[7] = molecular target: T4, Tyrosyl-tRNA synthetase, putative (Trypanosoma cruzi (strain CL Brener)) (UniProt Q4DSP6); assay: Trypanosoma cruzi tyrosyl tRNA synthetase (TcYRS) _High Tyrosine SOP; assay type: functional; details: 30 µM; further: in the data most compounds retested in dose-response had high values
T4 sequence (whole entry): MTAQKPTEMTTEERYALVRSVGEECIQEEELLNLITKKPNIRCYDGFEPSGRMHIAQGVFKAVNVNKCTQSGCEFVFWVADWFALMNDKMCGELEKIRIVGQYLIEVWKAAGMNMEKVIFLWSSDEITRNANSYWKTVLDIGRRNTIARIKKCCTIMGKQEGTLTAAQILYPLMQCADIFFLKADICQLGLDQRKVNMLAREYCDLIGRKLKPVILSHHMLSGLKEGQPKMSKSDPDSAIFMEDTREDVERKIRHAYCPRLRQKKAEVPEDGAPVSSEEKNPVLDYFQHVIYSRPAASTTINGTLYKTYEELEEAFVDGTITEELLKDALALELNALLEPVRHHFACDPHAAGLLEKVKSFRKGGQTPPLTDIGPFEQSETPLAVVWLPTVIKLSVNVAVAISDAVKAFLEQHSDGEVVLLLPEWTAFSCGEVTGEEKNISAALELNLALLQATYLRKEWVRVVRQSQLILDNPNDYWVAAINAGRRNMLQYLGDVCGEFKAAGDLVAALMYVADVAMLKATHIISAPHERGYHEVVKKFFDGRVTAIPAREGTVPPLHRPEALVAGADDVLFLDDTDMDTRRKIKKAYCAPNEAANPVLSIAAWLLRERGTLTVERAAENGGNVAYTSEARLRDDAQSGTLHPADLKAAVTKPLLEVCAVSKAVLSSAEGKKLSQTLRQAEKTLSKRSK

[8] = molecular target: T4, Tyrosyl-tRNA synthetase, putative (Trypanosoma cruzi (strain CL Brener)); assay: Trypanosoma cruzi tyrosyl tRNA synthetase (TcYRS) SOP; assay type: functional; details: 30 µM
[9] = molecular target: Chromo domain-containing protein 1 (Saccharomyces cerevisiae (strain ATCC 204508 / S288c) (Baker's yeast)) (UniProt P32657); assay: ScCHD-1 Enzyme Inhibition Assay; assay type: functional; details: 30 µM; further: in the data most compounds retested in dose-response had high values
Sequence of Chromo domain-containing protein 1 (Saccharomyces cerevisiae (strain ATCC 204508 / S288c) (Baker's yeast)) (P32657 whole entry, the tested form may be a part): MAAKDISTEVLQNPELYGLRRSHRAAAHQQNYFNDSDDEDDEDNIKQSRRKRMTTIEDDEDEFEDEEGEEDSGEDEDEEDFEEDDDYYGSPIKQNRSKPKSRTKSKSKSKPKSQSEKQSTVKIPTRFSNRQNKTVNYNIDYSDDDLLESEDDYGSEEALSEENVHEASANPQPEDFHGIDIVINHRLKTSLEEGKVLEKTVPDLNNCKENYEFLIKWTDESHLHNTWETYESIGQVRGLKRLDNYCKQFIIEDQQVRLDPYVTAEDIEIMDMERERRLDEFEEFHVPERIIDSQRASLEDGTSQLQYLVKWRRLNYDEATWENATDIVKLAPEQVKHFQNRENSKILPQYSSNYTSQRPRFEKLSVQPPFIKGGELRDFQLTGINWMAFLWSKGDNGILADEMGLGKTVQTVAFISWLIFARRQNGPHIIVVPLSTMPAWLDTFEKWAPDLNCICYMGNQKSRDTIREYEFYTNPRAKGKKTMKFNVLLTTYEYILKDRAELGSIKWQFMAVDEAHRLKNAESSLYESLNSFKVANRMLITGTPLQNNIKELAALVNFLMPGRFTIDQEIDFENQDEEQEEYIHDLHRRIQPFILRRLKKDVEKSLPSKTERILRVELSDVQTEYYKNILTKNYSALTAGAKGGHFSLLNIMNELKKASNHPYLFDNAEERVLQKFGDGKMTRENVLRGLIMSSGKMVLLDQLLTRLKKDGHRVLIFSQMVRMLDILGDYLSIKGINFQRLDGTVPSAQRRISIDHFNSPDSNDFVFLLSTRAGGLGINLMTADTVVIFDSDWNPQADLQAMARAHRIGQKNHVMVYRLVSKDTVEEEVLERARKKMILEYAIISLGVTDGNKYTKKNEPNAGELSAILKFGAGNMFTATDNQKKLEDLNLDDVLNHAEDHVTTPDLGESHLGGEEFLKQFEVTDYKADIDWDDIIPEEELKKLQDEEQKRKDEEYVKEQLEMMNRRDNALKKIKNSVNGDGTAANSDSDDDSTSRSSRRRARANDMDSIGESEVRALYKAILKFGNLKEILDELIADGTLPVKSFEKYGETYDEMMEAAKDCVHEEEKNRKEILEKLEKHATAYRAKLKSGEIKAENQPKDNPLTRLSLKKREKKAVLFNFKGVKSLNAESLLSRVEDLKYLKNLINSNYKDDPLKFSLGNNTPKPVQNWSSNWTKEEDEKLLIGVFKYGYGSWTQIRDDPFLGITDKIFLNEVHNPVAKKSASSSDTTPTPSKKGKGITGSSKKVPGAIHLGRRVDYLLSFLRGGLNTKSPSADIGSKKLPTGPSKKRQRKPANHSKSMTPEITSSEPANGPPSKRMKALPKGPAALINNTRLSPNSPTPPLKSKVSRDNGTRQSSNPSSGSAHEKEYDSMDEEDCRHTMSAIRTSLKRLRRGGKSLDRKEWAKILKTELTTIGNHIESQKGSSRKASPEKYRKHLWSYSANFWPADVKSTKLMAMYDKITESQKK

Sequence of Sialic acid-binding Ig-like lectin 9 (Homo sapiens) (Q9Y336 whole entry): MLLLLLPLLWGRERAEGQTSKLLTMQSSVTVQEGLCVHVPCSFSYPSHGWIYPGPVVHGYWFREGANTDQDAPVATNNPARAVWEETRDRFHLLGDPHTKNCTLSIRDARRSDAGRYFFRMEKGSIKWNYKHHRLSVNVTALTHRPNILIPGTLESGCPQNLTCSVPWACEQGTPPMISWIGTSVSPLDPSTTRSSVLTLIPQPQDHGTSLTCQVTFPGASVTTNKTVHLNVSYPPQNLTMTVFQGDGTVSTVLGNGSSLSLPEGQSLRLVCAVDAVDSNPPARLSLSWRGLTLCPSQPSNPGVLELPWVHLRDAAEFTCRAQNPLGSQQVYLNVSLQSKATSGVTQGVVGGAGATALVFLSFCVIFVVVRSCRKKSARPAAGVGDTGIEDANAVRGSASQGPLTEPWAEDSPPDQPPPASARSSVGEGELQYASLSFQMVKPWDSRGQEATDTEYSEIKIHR
Sequence of Protein translocase subunit SecA (Escherichia coli (strain K12)) (P10408 whole entry): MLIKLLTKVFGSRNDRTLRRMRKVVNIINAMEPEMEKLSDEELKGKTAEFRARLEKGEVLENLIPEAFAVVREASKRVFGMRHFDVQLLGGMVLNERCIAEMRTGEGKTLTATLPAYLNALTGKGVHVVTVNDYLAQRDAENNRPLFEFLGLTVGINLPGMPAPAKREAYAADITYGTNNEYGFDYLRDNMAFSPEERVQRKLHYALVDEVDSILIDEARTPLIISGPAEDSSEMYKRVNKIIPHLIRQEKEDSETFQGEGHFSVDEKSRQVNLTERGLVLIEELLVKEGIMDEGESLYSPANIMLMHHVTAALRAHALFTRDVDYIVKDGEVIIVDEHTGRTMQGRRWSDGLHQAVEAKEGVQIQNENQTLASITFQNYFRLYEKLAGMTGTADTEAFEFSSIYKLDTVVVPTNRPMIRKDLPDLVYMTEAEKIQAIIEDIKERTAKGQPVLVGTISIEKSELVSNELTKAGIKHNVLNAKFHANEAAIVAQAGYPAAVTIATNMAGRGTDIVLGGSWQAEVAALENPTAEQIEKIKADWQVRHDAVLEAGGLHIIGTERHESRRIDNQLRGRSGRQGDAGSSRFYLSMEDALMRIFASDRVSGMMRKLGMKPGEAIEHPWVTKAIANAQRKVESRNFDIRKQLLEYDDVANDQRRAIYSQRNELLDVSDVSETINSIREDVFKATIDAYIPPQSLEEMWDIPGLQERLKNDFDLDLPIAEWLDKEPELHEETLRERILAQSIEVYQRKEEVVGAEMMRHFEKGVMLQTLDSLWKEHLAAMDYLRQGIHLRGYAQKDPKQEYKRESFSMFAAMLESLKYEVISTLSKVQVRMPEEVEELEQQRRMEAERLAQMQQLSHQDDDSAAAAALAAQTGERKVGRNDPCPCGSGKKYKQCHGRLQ

| SMILES | Percent Effect [1] [%] | Percent Effect [2] [%] | Percent Effect [3] [%] | Percent Effect [4] [%] | Percent Effect (Trypanosoma cruzi) [%] | Percent Effect [5] [%] | Percent Effect [6] [%] | Percent Effect (Homo sapiens) [%] | Percent Effect [7] [%] | Percent Effect [8] [%] | Percent Effect [9] [%] |
| --- | --- | --- | --- | --- | --- | --- | --- | --- | --- | --- | --- |
| Cc1cnc(CN(C)C2CCN(CCn3cc(C#N)cn3)C2)o1 (configuration not stated) | 2.65 | 16.2 | -13.3 | -2.11 | -7.83 | -2 | 21.4 | 6.73 | 3.45 | 11.1 | -2.79 |
| COc1ccc(CCC(=O)N2CCCC2Cn2cc(C)cn2)cc1F (configuration not stated) | -2.77 | 0 | 9.15 | 2.46 | 1.27 | 4 | -2.67 | -9.57 | 1.91 | 2.35 | -12.9 |
| O=C1COc2ccc(C(=O)NS(=O)(=O)c3ccc(F)cc3F)cc2N1 | -2.51 | -7.89 | 6.3 | -2.06 | 2.15 | -4.32 | -1.78 | -9.03 | 4.43 | 3.7 | 6.46 |
| c1cnc(NCc2cncc3c2CCN(Cc2cccs2)C3)nc1 | -0.336 | 10.7 | 8.51 | -0.683 | -7.28 | 2.1 | 9.43 | 12.1 | 3.19 | 8.97 | -5.11 |
| COc1ccc(COCC(O)CNC(=O)c2cccnc2)cc1 (configuration not stated) | -2.83 | 3.8 | 0.844 | -5.42 | -7.08 | -5.38 | 8.75 | 2.64 | 1.04 | 0 | -14.1 |
| Cc1cn2nc(N3CCCC3Cn3nc(C)cc3C)sc2n1 (configuration not stated) | -2.86 | 6.33 | 3.5 | 0.585 | 1.74 | -0.645 | 9.43 | 19.6 | 4.17 | 7.59 | -20 |
| O=C(CCN1CCOC(Cn2cccn2)C1)NC1CCCC1 (configuration not stated) | -6.8 | 19 | -3.66 | -3.31 | 3.59 | 0.215 | 15.4 | 4.11 | 8.33 | 5.06 | -15.2 |
| CCn1cc(CN2CCCN(C(=O)C3=NN(C)C(=O)CC3)CC2)cn1 | 0.989 | 18.2 | 0.0374 | -13.6 | -0.686 | 6.11 | 13.7 | 29.5 | 5.71 | 0 | -17.5 |
| CCC[C@@H]1CN(S(=O)(=O)c2ccc(C)c(F)c2)C[C@H]1N(C)C | -4.83 | 2.67 | -4.64 | -1.02 | -8.86 | 2.08 | 16.2 | 3.61 | 1.64 | 6.17 | -7.9 |
| NC(=O)c1csc(C(=O)N2CCCC(n3ccnc3)C2)c1 (configuration not stated) | -5.24 | 3.8 | 5.04 | 3 | 2.56 | 1.5 | 7.72 | -1.55 | 4.17 | 15.2 | -9.55 |
| Cc1c[nH]c(CN(C)C(=O)c2cccc(CCC(C)(C)O)c2)n1 | -4.48 | 8 | -4.37 | 15.8 | 5.16 | 20.3 | 18 | -2.28 | 3.83 | 16.1 | -3.88 |
| Cn1c(C(F)(F)F)nn(CCNC(=O)CSCc2ccccc2)c1=O | -3.49 | 8.22 | 2.99 | 4.38 | 4.7 | 5 | 4.79 | 14.2 | 4.3 | 15 | -4.6 |
| CCC(=O)NCCc1cc(N2CCN(C(C)=O)CC2)nc(C2CC2)n1 | -1.34 | 6.76 | 12.6 | -2.83 | -6.72 | 3.02 | 10.3 | 16.2 | 2.15 | 11.7 | 1.75 |
| CCN1CC(C(=O)NC(C)(C)CC(C)(C)C)CC1=O (configuration not stated) | -3.13 | 10.8 | -0.778 | 22.8 | 4.4 | 21.1 | 5.06 | -0.424 | 5.38 | 8.64 | -10.2 |
| COc1cccc(COCC(=O)N2CCN(CC(C)(C)O)CC2)c1 | 1.47 | -5.26 | 7.35 | 8.14 | -3.76 | 6.51 | -0.167 | 21 | 1.47 | -2.44 | -5.7 |
| Cn1ccnc1CN1CCCN(C(=O)c2ccc(Cl)o2)CC1 | -4.86 | 0 | -1.55 | 4.15 | 1.4 | 1.44 | 3.13 | -16.8 | 2.46 | 1.24 | 0.744 |
| CC(C)c1cc(NCC(C)N2CCCC2)n2nccc2n1 (configuration not stated) | 1.2 | 8.11 | 1.17 | 6.08 | -2.51 | -1.43 | 20.5 | 6.7 | 12.2 | 17.1 | -5.28 |
| COc1cc(CNCCc2cnn(C)c2)cc2c1OCCO2 | -5.21 | 10.5 | 1.71 | 15.7 | 1.32 | -1.92 | 10.2 | 0.122 | 4.41 | 12.2 | -6.6 |
| CN(C)CCN1CCC2(CC1)CN(c1cccnc1)C(=O)CO2 | -2.58 | 10.8 | 0.668 | -8.57 | -5.18 | 2.23 | 24.4 | 12.1 | 4.32 | 10.3 | -2.65 |
| CN1CCc2onc(CNc3ncccn3)c2C1 | -7.63 | 2.67 | 0.141 | -6.27 | -7.53 | -53.9 | 3.25 | 3.62 | 0 | 5 | -6.01 |
| O=C(CSc1ncccn1)N1C[C@H]2CC[C@@H]1CN(Cc1ccncc1)C2 | -4.87 | 11 | -5.51 | 21 | 6.46 | 8.64 | 12.9 | -3.77 | 5.38 | 7.5 | -3.96 |
| O=C(Nc1cc(C(F)(F)F)c[nH]c1=O)c1ccco1 | -2.24 | -2.63 | 19.1 | 5.92 | 0.28 | -15.5 | 10.9 | -15.5 | 6.4 | 6.17 | 0.552 |
